# Inconclusive results are not listed. Activity calls are given as the source filed them. How the source made its calls, unless noted: active means hit-call score of the fitted dose curve at least 0.9, where 1 is the maximum; inconclusive means response in the unintended direction; inactive means score below 0.9.
# Molecular target: Retinoic acid receptor RXR-alpha (Homo sapiens) (UniProt P19793)
# Test: OT_NURR1_NURR1RXRa_1440: Odyssey Thera (OT) 24-hour HEK293T Protein Complementation Assay for Nurr1/retinoid X receptor (RXR) (AID 2283386)
# Conditions: not given
# Method in brief: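 Interaction of Nurr1 with RXRα brings fused reporter fragments together in human HEK293T cells, restoring a functional reporter. Fluorescence intensity is measured 24 h after chemical treatment, and values are analysed in the positive direction against DMSO.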
# Chain of Retinoic acid receptor RXR-alpha (Homo sapiens) (P19793 whole entry, looked up): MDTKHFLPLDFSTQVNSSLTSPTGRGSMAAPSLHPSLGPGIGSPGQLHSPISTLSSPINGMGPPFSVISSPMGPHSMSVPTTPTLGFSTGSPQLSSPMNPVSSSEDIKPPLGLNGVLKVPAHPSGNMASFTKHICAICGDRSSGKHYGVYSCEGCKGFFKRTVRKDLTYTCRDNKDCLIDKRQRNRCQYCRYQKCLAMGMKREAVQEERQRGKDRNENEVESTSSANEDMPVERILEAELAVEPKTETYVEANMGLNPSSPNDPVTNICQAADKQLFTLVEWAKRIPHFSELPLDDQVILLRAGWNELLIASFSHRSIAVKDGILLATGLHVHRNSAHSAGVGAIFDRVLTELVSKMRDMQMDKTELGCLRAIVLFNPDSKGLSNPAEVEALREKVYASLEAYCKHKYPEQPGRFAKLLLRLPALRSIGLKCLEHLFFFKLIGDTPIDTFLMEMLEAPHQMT
SMILES,outcome,AC50
CC(C)(C)C(=O)c1ccccc1,inactive,–
O=C1NC(=O)c2ccccc21,inactive,–
CCCCCCCCCCC(CO)CCCCCCCC (centres undefined),inactive,–
CN(C)CCCN,inactive,–
NC(=O)NC1NC(=O)NC1=O (centres undefined),inactive,–
CC(=O)C=CC1=C(C)CCCC1(C)C,inactive,–
CC(=O)OCCC(C)CC(C)(C)C (centres undefined),inactive,–
O=C(O)c1ccc(C(=O)O)cc1,inactive,–
Cc1ccc(O)c(C(C)(C)C)c1,inactive,–
CCCCCCCCCCCCN,–,10.6 µM (active)
Cc1ccc(C(C)C)cc1O,inactive,–

# Molecular target: Peroxisome proliferator-activated receptor gamma (Homo sapiens) (UniProt P37231)
# Sequence (P37231 whole entry, looked up): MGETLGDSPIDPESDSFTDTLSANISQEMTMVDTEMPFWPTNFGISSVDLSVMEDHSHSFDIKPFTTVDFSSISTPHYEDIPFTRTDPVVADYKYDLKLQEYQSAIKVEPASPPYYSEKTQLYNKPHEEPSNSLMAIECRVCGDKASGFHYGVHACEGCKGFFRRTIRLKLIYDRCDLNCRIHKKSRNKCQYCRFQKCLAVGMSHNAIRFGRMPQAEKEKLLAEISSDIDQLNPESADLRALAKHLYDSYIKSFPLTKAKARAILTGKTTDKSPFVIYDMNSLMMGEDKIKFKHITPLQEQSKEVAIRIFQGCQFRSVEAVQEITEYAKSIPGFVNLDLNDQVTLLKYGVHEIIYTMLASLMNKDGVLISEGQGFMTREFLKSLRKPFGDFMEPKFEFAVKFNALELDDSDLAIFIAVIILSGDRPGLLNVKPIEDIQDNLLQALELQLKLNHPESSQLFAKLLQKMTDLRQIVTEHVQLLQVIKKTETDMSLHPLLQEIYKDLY
# Test: OT_PPARg_PPARgSRC1_0480: Odyssey Thera (OT) 8-hour Protein-Complementation Assay for Peroxisome Proliferator-activated Receptor Gamma / SRC-1 Co-activator (AID 2283387);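 further: nuclear to cytoplasmic split Venus YFP fluorescence ratio reporting PPARg SRC-1 interaction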
# Conditions: not given
# Method in brief: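 HEK293T transiently transfected with PPARg and SRC-1 fused to Venus YFP fragments, compounds 8 h at 37C. Fixed, Draq5-stained cells imaged; nuclear/cytoplasmic 488 nm fluorescence ratio over at least 350 cells per image; gain fitted versus DMSO.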
row,SMILES,outcome
1,O=C1NC(=O)c2ccccc21,inactive
2,CC(C)C[C@H]1C(=O)N2CCC[C@H]2[C@]2(O)O[C@](NC(=O)[C@@H]3C=C4c5cccc6[nH]c(Br)c(c56)C[C@H]4N(C)C3)(C(C)C)C(=O)N12,inactive
3,CCN(CC)CCOC(=O)c1ccc(N)cc1,inactive
4,CCCCCCCCCCC(CO)CCCCCCCC (centres undefined),inactive
5,CN(C)CCCN,inactive
6,O=C(O)Cc1cccc2ccccc12,inactive
7,CC1CC(OC(=O)c2ccccc2O)CC(C)(C)C1 (centres undefined),inactive
8,NC(=O)NC1NC(=O)NC1=O (centres undefined),inactive
9,COc1cc(C(C)(C)C)c(O)c(C(C)(C)C)c1,inactive
10,CSc1nc(NC2CC2)nc(NC(C)(C)C)n1,inactive
11,CCCC1CCC(=O)O1 (centres undefined),inactive
12,CC(C)=CCCC(C)CC=O (centres undefined),inactive
13,CC(=O)C=CC1=C(C)CCCC1(C)C,inactive
14,CC(=O)OCCC(C)CC(C)(C)C (centres undefined),inactive
15,NCCCCCCN,inactive
16,O=C(O)c1ccc(C(=O)O)cc1,inactive
17,Cc1ccc(O)c(C(C)(C)C)c1,inactive
18,CCCCCCCCCCCCN,inactive
19,Cc1ccc(C(C)C)cc1O,inactive
20,CC1(C)C(=O)N(Br)C(=O)N1Cl,inactive

# Molecular target: Peroxisome proliferator-activated receptor gamma (Homo sapiens) (UniProt P37231)
# Test: OT_PPARg_PPARgSRC1_1440: Odyssey Thera (OT) 24-hour Protein-Complementation Assay for Peroxisome Proliferator-activated Receptor Gamma/ SRC-1 Co-activator (AID 2283388)
# Conditions: not given
# Method in brief: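 Transient HEK293T, YFP fragments 1-158/159-239 (mutant IFP1/IFP2) fused to PPARg/SRC-1; 24 h dosing; fix 4% formaldehyde, Draq5; Opera imaging 488/635 nm; N/C ratio, gain vs DMSO.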
row,SMILES,outcome
1,O=C1NC(=O)c2ccccc21,inactive
2,CC(C)C[C@H]1C(=O)N2CCC[C@H]2[C@]2(O)O[C@](NC(=O)[C@@H]3C=C4c5cccc6[nH]c(Br)c(c56)C[C@H]4N(C)C3)(C(C)C)C(=O)N12,inactive
3,CCN(CC)CCOC(=O)c1ccc(N)cc1,inactive
4,CCCCCCCCCCC(CO)CCCCCCCC (centres undefined),inactive
5,CN(C)CCCN,inactive
6,O=C(O)Cc1cccc2ccccc12,inactive
7,CC1CC(OC(=O)c2ccccc2O)CC(C)(C)C1 (centres undefined),inactive
8,NC(=O)NC1NC(=O)NC1=O (centres undefined),inactive
9,COc1cc(C(C)(C)C)c(O)c(C(C)(C)C)c1,inactive
10,CSc1nc(NC2CC2)nc(NC(C)(C)C)n1,inactive
11,CCCC1CCC(=O)O1 (centres undefined),inactive
12,CC(C)=CCCC(C)CC=O (centres undefined),inactive
13,CC(=O)C=CC1=C(C)CCCC1(C)C,inactive
14,CC(=O)OCCC(C)CC(C)(C)C (centres undefined),inactive
15,NCCCCCCN,inactive
16,O=C(O)c1ccc(C(=O)O)cc1,inactive
17,Cc1ccc(O)c(C(C)(C)C)c1,inactive
18,CCCCCCCCCCCCN,inactive
19,Cc1ccc(C(C)C)cc1O,inactive
20,CC1(C)C(=O)N(Br)C(=O)N1Cl,inactive

# Read-out: not listed separately
# Test: CEETOX_H295R_11DCORT: CeeTox H295R High-throughput Steroidogenesis Assay for 11-Deoxycortisol (11DCORT) (AID 2283432; active means hit-call score of the fitted dose curve at least 0.9, where 1 is the maximum; inactive means score below 0.9;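 on AC50: human adrenal H295R cells prestimulated with 10 µM forskolin for 48 h; 11-deoxycortisol secreted into the medium measured by LC-MS/MS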)
# Conditions: actives raise or lower the signal
# Method in brief: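 H295R cells prestimulated 48 h with 10 uM forskolin, then exposed 48 h to chemical in 0.1% DMSO. 11-Deoxycortisol in medium quantified by HPLC-MS/MS after MTBE extraction; bidirectional fit versus DMSO. MTT viability read in same wells.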
SMILES,outcome,AC50
CC1(C)[C@H](C(=O)OCc2cccc(Oc3ccccc3)c2)[C@@H]1C=C(Cl)Cl,inactive,–
Nc1ccc(F)c([N+](=O)[O-])c1,inactive,–
Cc1ccc2n[nH]nc2c1,inactive,–
COc1cc2ncnc(Nc3cccc(Cl)c3)c2cc1OC,inactive,–
C=CC(C)(C)O,inactive,–
Nc1cc([N+](=O)[O-])ccc1Cl,inactive,–
C#C[C@]1(O)CC[C@H]2[C@@H]3CCC4=Cc5oncc5C[C@]4(C)[C@H]3CC[C@@]21C,–,5.4 µM (active)
O=C(O)C[C@H](O)C[C@H](O)/C=C/c1c(C2CC2)nc2ccccc2c1-c1ccc(F)cc1,–,0.0625 µM (active)
Cc1cccc(C)c1C,inactive,–

# Read-out: not listed separately
# Test: CEETOX_H295R_OHPREG: CeeTox H295R High-throughput Steroidogenesis Assay for OH-Pregnenolone (OHPREG) (AID 2283434; active means hit-call score of the fitted dose curve at least 0.9, where 1 is the maximum; inactive means score below 0.9)
# Conditions: actives raise or lower the signal
# Method in brief: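 Hormone levels in spent medium were measured by tandem mass spectrometry following liquid-liquid extraction. Cells (H295R) had been forskolin-stimulated (10 uM, 48 h) before a 48 h chemical exposure at 0.1% DMSO, with activity fitted in both directions against DMSO.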
SMILES,outcome,AC50
CC1(C)[C@H](C(=O)OCc2cccc(Oc3ccccc3)c2)[C@@H]1C=C(Cl)Cl,inactive,–
Nc1ccc(F)c([N+](=O)[O-])c1,inactive,–
Cc1ccc2n[nH]nc2c1,inactive,–
COc1cc2ncnc(Nc3cccc(Cl)c3)c2cc1OC,inactive,–
C=CC(C)(C)O,inactive,–
Nc1cc([N+](=O)[O-])ccc1Cl,inactive,–
C#C[C@]1(O)CC[C@H]2[C@@H]3CCC4=Cc5oncc5C[C@]4(C)[C@H]3CC[C@@]21C,–,0.36 µM (active)
CSc1nc(NC2CC2)nc(NC(C)(C)C)n1,inactive,–
O=C(O)C[C@H](O)C[C@H](O)/C=C/c1c(C2CC2)nc2ccccc2c1-c1ccc(F)cc1,–,0.00206 µM (active)
Cc1cccc(C)c1C,inactive,–

# Read-out: not listed separately
# Test: CEETOX_H295R_ANDR: CeeTox H295R High-throughput Steroidogenesis Assay for Androstenedione (ANDR) (AID 2283436; active means hit-call score of the fitted dose curve at least 0.9, where 1 is the maximum; inactive means score below 0.9;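 further: human H295R adrenal cells exposed for 48 h with androstenedione measured in medium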)
# Conditions: actives raise or lower the signal
# Method in brief: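 Read-out is androstenedione secreted into medium, measured by tandem mass spectrometry after liquid-liquid extraction. Cells were H295R, dosed for 48 h per modified OECD 456; activity fitted in both directions relative to DMSO.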
SMILES,outcome,AC50
CC1(C)[C@H](C(=O)OCc2cccc(Oc3ccccc3)c2)[C@@H]1C=C(Cl)Cl,inactive,–
COc1cc2ncnc(Nc3cccc(Cl)c3)c2cc1OC,inactive,–
C=CC(C)(C)O,inactive,–
Nc1cc([N+](=O)[O-])ccc1Cl,inactive,–
O=C(O)C[C@H](O)C[C@H](O)/C=C/c1c(C2CC2)nc2ccccc2c1-c1ccc(F)cc1,–,0.0768 µM (active)

# Read-out: not listed separately
# Test: CEETOX_H295R_CORTIC: CeeTox H295R High-throughput Steroidogenesis Assay for Corticosterone (CORTIC) (AID 2283437; active means hit-call score of the fitted dose curve at least 0.9, where 1 is the maximum; inactive means score below 0.9;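 further: corticosterone secreted into medium quantified by mass spectrometry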;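 on AC50: human H295R adrenal cells prestimulated with forskolin before chemical exposure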)
# Conditions: actives raise or lower the signal
# Method in brief: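 Corticosterone secreted into medium is measured by reverse-phase HPLC with tandem MS following liquid-liquid extraction. Cells are forskolin-stimulated (10 uM, 48 h) before 48 h test exposure; activity fitted in both directions against DMSO.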
SMILES,outcome,AC50
CC1(C)[C@H](C(=O)OCc2cccc(Oc3ccccc3)c2)[C@@H]1C=C(Cl)Cl,inactive,–
Nc1ccc(F)c([N+](=O)[O-])c1,inactive,–
Cc1ccc2n[nH]nc2c1,inactive,–
COc1cc2ncnc(Nc3cccc(Cl)c3)c2cc1OC,inactive,–
C=CC(C)(C)O,inactive,–
Nc1cc([N+](=O)[O-])ccc1Cl,inactive,–
C#C[C@]1(O)CC[C@H]2[C@@H]3CCC4=Cc5oncc5C[C@]4(C)[C@H]3CC[C@@]21C,–,14.5 µM (active)
O=C(O)C[C@H](O)C[C@H](O)/C=C/c1c(C2CC2)nc2ccccc2c1-c1ccc(F)cc1,–,0.0418 µM (active)
Cc1cccc(C)c1C,inactive,–
